PubChem BioAssay (NCI)
This is part of a sample that, as a whole, favours compounds with a hit. Of some 83,000 tested, about 20% had one in any assay.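 The endpoint reported here, percent growth, reads 100 for growth as untreated, 0 for no net growth and -100 for all cells dead.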 Calls of active or inactive are those of the source. How the source made its calls: active means growth percent below 10; inactive means the rest.

Assays:
Test in all cases: NCI-60 one-dose screen, 48 h (100 = growth as untreated, 0 = no growth, -100 = all killed)
Conditions in all cases: 10 µM unless noted
[1] = system: HCT-15 colon
[2] = system: HT29 colon
[3] = system: SNB-19 CNS
[4] = system: U251 CNS
[5] = system: PC-3 prostate
[6] = system: SK-MEL-5 melanoma
[7] = system: UACC-62 melanoma
[8] = system: SK-MEL-28 melanoma
[9] = system: SK-MEL-2 melanoma
[10] = system: EKVX NSCLC
[11] = system: SN12C renal
[12] = system: UO-31 renal
[13] = system: TK-10 renal
[14] = system: ACHN renal
[15] = system: CAKI-1 renal
[16] = system: A498 renal
[17] = system: MOLT-4 leukemia
[18] = system: LOX IMVI melanoma
[19] = system: CCRF-CEM leukemia

Measured: growth

COc1ccc(-c2ccc(-c3ccc(-c4ccc(C(=N)N)cc4)s3)s2)cc1OC
active: [1] -68.8% | [2] -60.2% | [10] -8.09% | [13] -78.8%
inactive: [3] 87.7% | [4] 46.4% | [5] 70.6% | [6] 93.8% | [7] 94.1% | [8] 93% | [9] 105% | [11] 91.7% | [12] 74.4% | [14] 95.5% | [15] 93.2% | [16] 48.6% | [17] 14.6%

O=C(Nc1ccc(NCCN2CCOCC2)nc1)c1ccc([N+](=O)[O-])cc1
inactive: [1] 105% | [2] 101% | [3] 106% | [4] 102% | [5] 98.5% | [6] 98.7% | [18] 102% | [8] 115% | [9] 108% | [10] 87.2% | [11] 107% | [12] 96.2% | [13] 114% | [14] 109% | [15] 99% | [16] 92.5% | [19] 101% | [17] 118%

CSc1nc2c(c(=O)[nH]1)C(c1ccc(C)cc1)C=C(C(=O)O)N2 (centres undefined)
inactive: [1] 105% | [2] 118% | [3] 133% | [4] 109% | [5] 109% | [6] 102% | [7] 129% | [8] 99.9% | [9] 120% | [11] 120% | [12] 88.1% | [13] 118% | [14] 106% | [15] 88.6% | [16] 93.1% | [17] 119%

O=[N+]([O-])c1cccc(-c2nc3sccn3c2-c2ccnc(NCCCNS(=O)(=O)c3ccc(Cl)cc3)n2)c1
inactive: [1] 35.2% | [2] 56.4% | [3] 83.5% | [4] 87.8% | [5] 28.1% | [18] 35.4% | [8] 66% | [9] 45.3% | [10] 50.9% | [11] 53.8% | [12] 22.2% | [13] 117% | [14] 47.8% | [15] 43.8% | [16] 68% | [19] 16.7% | [17] 13.7%
active: [6] -17.2%

Cc1ccc(-c2nc(C(Cl)Cl)n3nc(-c4ccccc4)cc3n2)cc1
inactive: [3] 27.4% | [6] 78.5% | [8] 85.9% | [9] 55.9% | [10] 35.3% | [11] 70.4% | [12] 46.9% | [16] 77.8% | [17] 103%
active: [1] -26.8% | [2] -43.6% | [4] -42.1% | [5] -13% | [7] -8.44% | [13] -68.6% | [14] 3.72% | [15] 4.32%

Cc1ccc(-c2cc3nc(-c4ccccc4)nc(C(Cl)Cl)n3n2)cc1
active: [1] -30.4% | [2] -47.1% | [3] -40.1% | [4] -83.5% | [5] -76% | [7] -65.3% | [10] -68% | [12] -99.7% | [13] -97.9% | [14] -99.3% | [15] -86.4% | [16] -73.8%
inactive: [6] 83.9% | [8] 34.6% | [9] 26.7% | [11] 55.5% | [17] 89.3%

CCCCN(CCCC)c1ccc(C(=N)c2ccc(N(CCCC)CCCC)cc2)cc1
active: [1] -91.9% | [2] -81.1% | [3] -82.8% | [4] -92.9% | [5] -94.4% | [6] -97% | [18] -97.2% | [8] 9.39% | [9] -79.1% | [10] -13.9% | [11] -94.1% | [12] -71.1% | [13] -83.9% | [14] -100% | [15] -37.6% | [16] -25.7%

COc1cccc(CC(C)=C(c2ccc(OCCN(C)C)cc2)c2ccc(OCCN(C)C)cc2)c1
active: [1] -37.8% | [2] -72.7% | [4] -77.8% | [6] -95.1% | [18] -84.3% | [11] -12.2% | [12] -91.3% | [13] -15.2% | [14] -82.4% | [19] -19.5% | [17] -25.5%
inactive: [3] 15.2% | [5] 15.6% | [9] 14% | [10] 62% | [16] 76.8%

CC(C)(C)c1[nH]nc2c1C(c1cc3ccccc3[nH]c1=O)Nc1cc(C(=O)Nc3ccc(Cl)cc3)ccc1N2 (centres undefined)
inactive: [1] 98.8% | [2] 91.3% | [3] 90.5% | [4] 60.5% | [5] 61.4% | [6] 70.2% | [7] 73.1% | [8] 81.7% | [9] 77.9% | [11] 71.1% | [12] 83.8% | [13] 105% | [14] 84.2% | [15] 94.9% | [16] 66.3% | [17] 18.5%

Oc1ccc2cc(Br)ccc2c1-c1c(O)ccc2cc(Br)ccc12
inactive: [1] 67.7% | [2] 11.2% | [3] 78.3% | [4] 65% | [5] 42.1% | [6] 72.8% | [18] 61.8% | [8] 65.5% | [9] 74.9% | [10] 57.6% | [11] 60.7% | [12] 24.3% | [13] 52% | [14] 23.1% | [15] 40.2% | [16] 72% | [19] 45% | [17] 40.2%

Cc1ccc(-c2cc3nc(C(Cl)Cl)nc(-c4cccnc4)n3n2)cc1
inactive: [3] 23.4% | [6] 44.8% | [7] 33.3% | [9] 77.8% | [11] 55.1% | [12] 35.9% | [16] 37.3% | [17] 27.8%
active: [1] -23.4% | [2] -27% | [4] -15.3% | [5] -4% | [10] -2.59% | [13] 6.78% | [14] 1.65% | [15] 2.71%

COC(=O)[C@]12CC[C@@H](C)[C@H](C)[C@@H]1C1=CC[C@@H]3[C@@]4(C)C(C=O)=C[C@@](C)(COC(=O)c5ccco5)[C@@H]4[C@H](O)C[C@@]3(C)[C@]1(C)CC2
inactive: [13] 11.5%
active: [1] -78.3% | [2] -64.4% | [3] 7.8% | [4] -76.8% | [5] -8% | [6] -94.9% | [18] -91.4% | [9] -44.4% | [10] -18.1% | [11] -19.7% | [12] -76.3% | [14] -47.7% | [15] -6.76% | [16] -2.1% | [19] -24.1% | [17] -0.738%

CCC1=CCC[C@@]2(C)CCC[C@@]3(C)CCCC(C)(C)[C@]1([O-])[O+]32
inactive: [1] 108% | [2] 102% | [3] 102% | [4] 103% | [5] 96.5% | [6] 101% | [7] 103% | [8] 96.8% | [9] 110% | [11] 106% | [12] 100% | [13] 109% | [14] 105% | [15] 94.7% | [16] 83.3% | [19] 127% | [17] 104%

COc1ccc(C2C=C(c3ccc(OC)c(OC)c3)N=C3SC=C(C)N32)c(Br)c1 (centres undefined)
inactive: [1] 92.8% | [2] 107% | [3] 110% | [4] 96.3% | [5] 103% | [6] 100% | [18] 109% | [8] 110% | [9] 101% | [11] 108% | [12] 94.8% | [13] 107% | [14] 95% | [15] 99.9% | [16] 115% | [19] 101% | [17] 84%

Cc1ccc(S(=O)(=O)NCCNc2nccc(-c3c(-c4cccc(N)c4)nc4sccn34)n2)cc1
inactive: [1] 92.1% | [2] 91.7% | [3] 104% | [4] 101% | [5] 84.5% | [6] 84.6% | [18] 95% | [8] 107% | [9] 109% | [10] 83.5% | [11] 81% | [12] 70.9% | [13] 116% | [14] 86.4% | [15] 81.8% | [16] 92.4% | [19] 95.8% | [17] 88%

O=C(c1c[nH]c(=O)c(-c2ccccc2)c1)c1ccccc1O
inactive: [1] 97.7% | [2] 101% | [3] 81.5% | [4] 89.2% | [5] 89.2% | [6] 95.4% | [18] 103% | [8] 93.5% | [9] 93.1% | [10] 94.7% | [11] 85.2% | [12] 68.6% | [13] 94.8% | [14] 82.8% | [15] 85% | [16] 76.8% | [19] 99.5% | [17] 96.1%

Clc1cc(Cl)cc(-c2ccc(-c3ccc(/C=N/NC4=NCCN4)cc3)s2)c1
inactive: [3] 53.2% | [5] 35.1% | [6] 88.1% | [7] 68.1% | [8] 97.3% | [9] 101% | [10] 92.6% | [11] 25.9% | [12] 53.6% | [13] 47% | [14] 59% | [15] 58.4% | [16] 88% | [17] 14.7%
active: [1] -62.4% | [2] 0.288% | [4] -79%
